The text below walks through data of PubChem BioAssay (EPA / NIEHS).

Where “and” joins values, the source holds several entries; their conditions need not be identical. Equal entries are not always repeated. Inconclusive results are not listed. Where a structure was tested more than once in an assay, its records may differ in their call. Calls of active or inactive are those of the source. Rule for the calls: active = hit-call score of the fitted dose curve at least 0.9, where 1 is the maximum; inconclusive = response in the unintended direction; inactive = score below 0.9.

Assay [1] deals with rat Peripheral-type Benzodiazepine Receptor (PBR), Tspo (gene 24230) (UniProt P16257). Kind of assay: NVS_MP_rPBR: NovaScreen (NVS) Membrane Protein Assay for rat Peripheral-type Benzodiazepine Receptor (PBR) (AID 2283335). In a few lines:
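Competitive displacement of specific radioligand from rat kidney membrane PBR, read by filtration and scintillation after 1 h. Compounds first tested at 25 uM in duplicate, then in concentration series; signal loss relative to DMSO.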

Assay [2] has as its target Estrogen receptor (Homo sapiens) (UniProt P03372). Kind of assay: OT_ER_ERaERa_1440: Odyssey Thera (OT) 24-hour HEK293T Protein-Complementation Assay for Estrogen Receptor-alpha/-alpha Homodimer (AID 2283349).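 Note: hits raise fluorescence above DMSO for agonists and antagonists alike.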 In a few lines: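 Stably transfected HEK293T; ERα LBD homodimer PCA. 24 h dosing, fluorescence intensity read, gain-of-signal vs DMSO.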
The target of assay [3] is Estrogen receptor (Homo sapiens) + Estrogen receptor beta (Homo sapiens) (UniProt P03372+Q92731). Kind of assay: OT_ER_ERaERb_0480: Odyssey Thera (OT) 8-hour HEK293T Protein-Complementation Assay for Estrogen Receptor-alpha/-beta Heterodimer (AID 2283352). In a few lines:
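Fluorescence increase from reconstituted reporter fragments, quantified by laser scanning cytometer, reflects ER-alpha/ER-beta heterodimer formation in human HEK293T cells. Exposure 8 h; positive-direction fitting against DMSO vehicle.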

Assay [4] has as its target Androgen Receptor/SRC-1 Co-activator, AR (gene 367) (UniProt P10275). Kind of assay: OT_AR_ARSRC1_0960: Odyssey Thera (OT) 16-hour HEK293T Protein-Complementation Assay for Androgen Receptor/SRC-1 Co-activator (AID 2283353).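 Note: actives raise the signal above DMSO so potency reflects increased AR and SRC-1 complex.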 The essentials: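 Stable HEK293T line carries AR and SRC-1 each linked to a Venus fragment; chemicals are applied for 16 h, cells imaged at two wavelengths, and the 488 nm nucleus/cytoplasm ratio is taken as the signal, rising relative to DMSO.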

Assay [5] shares this target. Kind of assay: OT_AR_ARSRC1_0480: Odyssey Thera (OT) 8-hour HEK293T Protein-Complementation Assay for Androgen Receptor/SRC-1 Co-activator (AID 2283354).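 Note: hits raise the complementation signal above DMSO so AC50 marks enhancers.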 In a few lines:
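After 8 h dosing, stably expressing HEK293T cells with split-Venus AR/SRC-1 fusions were imaged (488, 635nm). The 488nm N/C ratio per image gave the endpoint, analysed in the positive direction against DMSO.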

Assay [6] has as its target bovine Estrogen Receptor (ER), ESR1 (gene 407238) (UniProt P49884). Briefly: NVS_NR_bER: NovaScreen (NVS) Nuclear Receptor Binding Assay for bovine Estrogen Receptor (ER) (AID 2283345).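 Note: actives lower the bound radioligand count which means they displace the ER ligand.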 In a few lines: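 Scintillation counting of displaced radioligand gave the readout; bovine uterine membrane extract supplied the receptor. Measured 18 h post-dose, normalized to DMSO baseline. Single 25 uM duplicate screen preceded concentration-response follow-up.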

The target of assay [7] is Estrogen receptor (Homo sapiens) (UniProt P03372). Kind of assay: NVS_NR_hER: NovaScreen (NVS) Nuclear Receptor Binding Assay for human Estrogen Receptor (ER) (AID 2283348). In a few lines: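 Radiodetection of ligand displacement in a lysate-based, cell-free format using MCF7 extracts, read at 18 hours. Duplicate 25 uM primary testing, then concentration series for actives.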

The target in assay [8] is chimpanzee Androgen Receptor (AR), AR (gene 747460) (UniProt O97775). Kind of assay: NVS_NR_cAR: NovaScreen (NVS) Nuclear Receptor Binding Assay for chimpanzee Androgen Receptor (AR) (AID 2283346).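 Note: radioligand displacement from AR measured by scintillation counting in a cell-free assay.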 The essentials:
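Cell-free radioligand displacement using receptor protein extracted from Sf9/Sf21 cells; bound radioligand measured by scintillation counting 72 hours after chemical dosing. Loss of signal versus DMSO baseline indicates binding; primary screen single-concentration in duplicate at 25 uM, actives followed in concentration series.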

In assay [9] the target is human Androgen Receptor (AR), AR (gene 367) (UniProt P10275). Briefly: NVS_NR_hAR: NovaScreen (NVS) Nuclear Receptor Binding Assay for human Androgen Receptor (AR) (AID 2283332). In a few lines: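 Actives from a duplicate 25 uM single-point screen went on to concentration series. Read-out after 20 h was scintillation counting of displaced radioligand in LnCAP extract, with DMSO as baseline.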

Assay [10] in a line: NVS_IC_rCaBTZCHL: NovaScreen (NVS) Ion Channel Assay for Calcium Channel, Type L, Benzothiazepine Site (CaBTZCHL) (AID 2283337). In a few lines: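 Test chemicals were added to rat cortical membranes and incubated 1.5 h with a tritiated or iodinated radioligand for the benzothiazepine site. Bound ligand was separated by filtration and counted. Actives from the 25 uM duplicate screen were retested in concentration series.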

Sequence of bovine Estrogen Receptor (ER), ESR1 (gene 407238) (P49884 whole entry, looked up): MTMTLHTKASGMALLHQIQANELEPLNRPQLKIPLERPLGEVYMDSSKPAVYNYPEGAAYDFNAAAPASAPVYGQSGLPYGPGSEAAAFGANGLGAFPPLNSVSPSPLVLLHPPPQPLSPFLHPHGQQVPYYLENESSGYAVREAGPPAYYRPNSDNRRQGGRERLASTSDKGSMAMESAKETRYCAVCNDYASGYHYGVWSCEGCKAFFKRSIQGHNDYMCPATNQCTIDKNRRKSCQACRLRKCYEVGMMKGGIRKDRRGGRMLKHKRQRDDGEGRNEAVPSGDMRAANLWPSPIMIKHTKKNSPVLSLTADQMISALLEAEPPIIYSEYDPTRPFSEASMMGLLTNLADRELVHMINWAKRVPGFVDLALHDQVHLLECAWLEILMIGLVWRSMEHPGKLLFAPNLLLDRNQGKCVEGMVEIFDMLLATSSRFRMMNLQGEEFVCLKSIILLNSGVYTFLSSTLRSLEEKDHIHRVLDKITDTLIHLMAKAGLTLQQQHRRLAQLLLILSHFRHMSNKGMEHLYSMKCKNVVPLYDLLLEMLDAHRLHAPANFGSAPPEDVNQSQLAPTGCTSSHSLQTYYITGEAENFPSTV
Sequence of Estrogen receptor (Homo sapiens) (P03372 whole entry, looked up, the tested form may be a part): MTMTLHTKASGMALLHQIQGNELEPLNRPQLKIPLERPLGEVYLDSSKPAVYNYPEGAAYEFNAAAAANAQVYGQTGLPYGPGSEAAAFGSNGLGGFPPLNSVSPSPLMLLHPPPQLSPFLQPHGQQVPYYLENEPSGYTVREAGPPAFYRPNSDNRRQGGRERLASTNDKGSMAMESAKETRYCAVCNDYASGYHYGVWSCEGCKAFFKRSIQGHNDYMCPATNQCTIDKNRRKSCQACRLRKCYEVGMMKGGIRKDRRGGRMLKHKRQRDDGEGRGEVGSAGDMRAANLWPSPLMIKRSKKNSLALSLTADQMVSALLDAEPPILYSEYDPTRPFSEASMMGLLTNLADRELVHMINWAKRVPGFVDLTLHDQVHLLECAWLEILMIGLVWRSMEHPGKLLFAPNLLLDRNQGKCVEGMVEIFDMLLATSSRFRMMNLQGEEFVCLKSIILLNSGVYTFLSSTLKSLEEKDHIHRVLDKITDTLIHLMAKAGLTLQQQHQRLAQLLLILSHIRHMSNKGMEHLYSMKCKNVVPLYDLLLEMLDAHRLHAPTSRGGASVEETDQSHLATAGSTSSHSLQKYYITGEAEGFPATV
Sequence of Estrogen receptor (Homo sapiens) + Estrogen receptor beta (Homo sapiens) (P03372 whole entry, looked up, the tested form may be a part): as above
Sequence of Estrogen receptor (Homo sapiens) + Estrogen receptor beta (Homo sapiens) (Q92731 whole entry, looked up, the tested form may be a part): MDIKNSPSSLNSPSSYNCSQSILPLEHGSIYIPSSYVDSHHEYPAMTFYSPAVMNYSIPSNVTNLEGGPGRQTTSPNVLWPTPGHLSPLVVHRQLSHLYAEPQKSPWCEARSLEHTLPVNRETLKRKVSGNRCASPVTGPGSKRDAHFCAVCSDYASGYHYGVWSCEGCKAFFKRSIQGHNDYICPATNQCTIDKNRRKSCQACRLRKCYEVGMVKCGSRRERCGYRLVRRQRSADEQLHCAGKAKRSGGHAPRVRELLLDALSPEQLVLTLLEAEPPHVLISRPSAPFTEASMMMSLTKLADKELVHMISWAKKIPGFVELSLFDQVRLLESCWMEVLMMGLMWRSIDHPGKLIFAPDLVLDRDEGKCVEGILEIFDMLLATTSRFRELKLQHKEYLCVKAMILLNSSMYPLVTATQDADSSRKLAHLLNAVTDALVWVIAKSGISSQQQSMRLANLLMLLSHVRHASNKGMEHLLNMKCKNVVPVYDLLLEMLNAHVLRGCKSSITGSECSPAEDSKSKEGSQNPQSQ
Sequence of chimpanzee Androgen Receptor (AR), AR (gene 747460) (O97775 whole entry, looked up): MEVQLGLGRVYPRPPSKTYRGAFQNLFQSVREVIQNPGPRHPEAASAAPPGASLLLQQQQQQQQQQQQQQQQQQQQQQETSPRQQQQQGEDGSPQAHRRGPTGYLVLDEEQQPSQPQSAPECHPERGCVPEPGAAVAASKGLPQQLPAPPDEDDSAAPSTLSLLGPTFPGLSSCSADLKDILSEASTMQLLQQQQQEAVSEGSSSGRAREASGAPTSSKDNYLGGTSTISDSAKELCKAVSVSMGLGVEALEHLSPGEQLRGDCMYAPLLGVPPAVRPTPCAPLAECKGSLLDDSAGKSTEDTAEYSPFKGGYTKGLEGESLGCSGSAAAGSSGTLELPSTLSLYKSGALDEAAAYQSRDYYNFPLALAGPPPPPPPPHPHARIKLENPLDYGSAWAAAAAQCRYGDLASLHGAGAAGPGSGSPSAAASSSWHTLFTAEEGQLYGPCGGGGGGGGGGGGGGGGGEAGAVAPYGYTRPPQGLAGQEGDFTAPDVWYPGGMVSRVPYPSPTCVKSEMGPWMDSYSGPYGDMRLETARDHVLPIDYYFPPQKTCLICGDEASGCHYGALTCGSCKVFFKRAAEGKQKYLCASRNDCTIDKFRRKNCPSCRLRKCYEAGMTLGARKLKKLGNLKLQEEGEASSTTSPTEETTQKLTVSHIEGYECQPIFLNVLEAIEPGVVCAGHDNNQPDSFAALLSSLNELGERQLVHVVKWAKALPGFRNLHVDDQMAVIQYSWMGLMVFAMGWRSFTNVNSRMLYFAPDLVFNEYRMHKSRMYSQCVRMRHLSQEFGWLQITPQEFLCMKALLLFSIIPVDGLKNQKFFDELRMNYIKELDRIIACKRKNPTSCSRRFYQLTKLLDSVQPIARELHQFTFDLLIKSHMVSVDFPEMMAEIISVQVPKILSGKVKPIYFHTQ
Sequence of rat Peripheral-type Benzodiazepine Receptor (PBR), Tspo (gene 24230) (P16257 whole entry, looked up): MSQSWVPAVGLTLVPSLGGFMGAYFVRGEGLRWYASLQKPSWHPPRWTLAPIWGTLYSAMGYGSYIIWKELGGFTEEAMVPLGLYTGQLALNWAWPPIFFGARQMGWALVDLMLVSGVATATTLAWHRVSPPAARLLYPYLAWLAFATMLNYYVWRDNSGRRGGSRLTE
Sequence of Androgen Receptor/SRC-1 Co-activator, AR (gene 367) (P10275 whole entry, looked up, the tested form may be a part): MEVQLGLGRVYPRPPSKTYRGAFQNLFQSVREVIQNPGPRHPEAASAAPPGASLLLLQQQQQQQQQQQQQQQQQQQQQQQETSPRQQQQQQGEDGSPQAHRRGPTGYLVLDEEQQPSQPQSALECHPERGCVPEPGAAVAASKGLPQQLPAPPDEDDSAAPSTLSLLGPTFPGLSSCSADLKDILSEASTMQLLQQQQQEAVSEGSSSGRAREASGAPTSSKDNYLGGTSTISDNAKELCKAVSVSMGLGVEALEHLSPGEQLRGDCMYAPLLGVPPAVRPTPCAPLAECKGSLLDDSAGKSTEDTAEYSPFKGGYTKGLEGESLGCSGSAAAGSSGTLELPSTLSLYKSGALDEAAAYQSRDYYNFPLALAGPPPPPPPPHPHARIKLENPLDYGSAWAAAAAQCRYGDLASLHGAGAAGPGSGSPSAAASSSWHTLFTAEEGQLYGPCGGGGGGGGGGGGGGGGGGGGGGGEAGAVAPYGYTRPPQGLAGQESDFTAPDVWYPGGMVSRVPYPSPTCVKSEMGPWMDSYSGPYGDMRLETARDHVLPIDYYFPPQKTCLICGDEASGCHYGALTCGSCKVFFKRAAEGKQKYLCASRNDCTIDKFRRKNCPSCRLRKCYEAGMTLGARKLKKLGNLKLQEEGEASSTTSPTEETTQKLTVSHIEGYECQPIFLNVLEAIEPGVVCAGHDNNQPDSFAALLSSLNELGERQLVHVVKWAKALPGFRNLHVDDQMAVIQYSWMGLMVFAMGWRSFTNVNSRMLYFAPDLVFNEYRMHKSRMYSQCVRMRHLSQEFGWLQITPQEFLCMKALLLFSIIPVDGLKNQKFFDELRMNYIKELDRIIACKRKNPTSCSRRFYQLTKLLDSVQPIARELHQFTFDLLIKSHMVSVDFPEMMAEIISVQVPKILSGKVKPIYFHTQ
Sequence of human Androgen Receptor (AR), AR (gene 367) (P10275 whole entry, looked up): as the sequence (P10275 whole entry, looked up, the tested form may be a part) above

In the case of `Nc1ccc(Oc2cccc(Oc3ccc(N)cc3)c2)cc1`, the AC50 in assay [1] is 13.3 µM (active).
Regarding `C1COCCN1`, the call in assay [2] and in [3] was inactive.
Consider `CCCCOc1ccc(N)cc1`, for which the compound was called inactive in assay [2] and in assay [3].
`CCCCCCOC(=O)c1ccccc1O`: the outcome in assay [2], in assay [4] and in assay [5] was inactive. Further, the AC50 in [3] is 60.2 µM (active).
Consider `CCCCCCCCCCCCCCCC[N+](C)(C)Cc1ccccc1`, for which the AC50 in assay [1] is 9.82 µM (active). In addition, the compound was classed as inactive in assay [6] and in assay [7].
Regarding `O=C(OCCOCCOCCOC(=O)c1ccccc1)c1ccccc1`, the result in [2] and in assay [3] was inactive.
In the case of `O=S(=O)(O)c1ccc2ccccc2c1`, in assay [2], the outcome was inactive.
`CC(CCl)OP(=O)(OC(C)CCl)OC(C)CCl` (stereo unspecified): in assay [1], the AC50 is 4.23 µM (active) and 14.6 µM (active). The compound was classed as inactive in [2] and in assay [3].
Take `CCCCCCC(C)OC(=O)CCCCC(=O)OC(C)CCCCCC` (stereo unspecified): the result in assay [8], in [2], in assay [3], in assay [4] and in assay [5] was inactive.
`Nc1ccc([N+](=O)[O-])cc1O`: the call in assay [6] and in [7] was inactive.
As to `C(=C(c1ccccc1)c1ccccc1)c1ccccc1`, the compound was called inactive in [6] and in assay [7]. For the same compound, the AC50 in assay [2] was 43.1 µM (active); in assay [3], 9.47 µM (active).
In the case of `Cc1ccc(S(=O)(=O)NCl)cc1`, in assay [2], the outcome was inactive.
Turning to `CCCCCCOC(=O)c1ccccc1`, the compound was called inactive in assay [2] and in [3].
For `CCN(CC)c1ccc2c(C)cc(=O)oc2c1`, the concentration at half-maximal activity (AC50) in assay [1] was 3.32 µM (active); in [8], 5 µM (active). Moreover, in [6], the outcome was inactive.
`CNC(=S)NC`: the compound was classed as inactive in [2], in [4] and in [5].
Regarding `C#C[C@]1(O)CC[C@H]2[C@@H]3CCc4cc(OC)ccc4[C@H]3CC[C@@]21C`, the AC50 was 0.0305 µM (active) in assay [6], 3.99 µM (active) in assay [8], 0.00229 µM (active) in assay [7] and 17.1 µM (active) in assay [2]. The compound was classed as inactive in [7].
`OC[C@@H](O)[C@@H](O)[C@H](O)[C@@H](O)CO`: the call in assay [2] was inactive.
Turning to `c1ccc(B(c2ccccc2)c2ccccc2)cc1`, in [6], the result was inactive. Besides, the results for the AC50 in [8], in assay [7] and in assay [2] were 17.5 µM (active), 13.9 µM (active) and 78.5 µM (active), respectively.
Take `CC/C=C\CCOC(C)=O`: the compound was classed as inactive in assay [2] and in assay [3].
For the compound `CCCCC(CC)COP(=O)(O)OCC(CC)CCCC` (stereo unspecified), the compound was called inactive in [7] and in assay [2].
For the compound `CC(=O)Nc1ccc(N=Nc2cc(C)ccc2O)cc1`, the AC50 in assay [9] was 31.4 µM (active). Also, the compound was classed as inactive in assay [8].
`[Co]`: the compound was called inactive in [2], in assay [3], in [4] and in assay [5].
Take `COC(=O)C1CCC(C(=O)OC)CC1` (stereo unspecified): the call in [2] and in assay [3] was inactive.
For `CN(C)Cc1ccccc1O`, the compound was called inactive in assay [7], in assay [2], in assay [3], in assay [4] and in assay [5].
With `CCN(Cc1cccc(S(=O)(=O)O)c1)c1ccc(C(=C2C=CC(=[N+](CC)Cc3cccc(S(=O)(=O)O)c3)C=C2)c2ccc(O)cc2S(=O)(=O)[O-])cc1`, the AC50 in assay [8] was 13.2 µM (active). The call in [2] and in assay [3] was inactive.
`CC(C)OC(=O)c1ccccc1C(=O)OC(C)C`: in assay [1], the AC50 is 9.08 µM (active). In addition, the call in [2] was inactive.
`Cc1cc(C)cc(O)c1`: the compound was called inactive in assay [7], in [2] and in [3].
In the case of `Oc1ccc(Nc2ccccc2)cc1`, in assay [10], the result was inactive. The AC50 is 25 µM (active) in [6] and 8.86 µM (active) in assay [7].
Regarding `CC(Cc1ccc(O)c(O)c1)C(C)Cc1ccc(O)c(O)c1` (stereo unspecified), the AC50 in assay [1] was 6.77 µM (active); in [6], 11.1 µM (active); in [7] it was 0.705 µM (active); in assay [2], 11.9 µM (active); in [3], 2.42 µM (active).

In general, AC50 refers to the concentration at which the activity in the assay is half-maximal.
